Measurements taken from PubChem BioAssay (NCI).
Compounds without any hit were thinned out: in the full panel of roughly 83,000, 20% have a hit.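 Compound tested at a single concentration for 48 hours in 96-well plates; a percent growth value below 10 was scored as active.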 Unmarked numbers belong to inactive results. Calls of active or inactive are those of the source.

Legend:
Test in all cases: NCI-60 one-dose screen, 48 h (100 = growth as untreated, 0 = no growth, -100 = all killed)
Conditions in all cases: 10 µM unless noted
T-47D breast = system: T-47D breast
BT-549 breast = system: BT-549 breast
MDA-MB-435 melanoma = system: MDA-MB-435 melanoma
SW-620 colon = system: SW-620 colon
MCF7 breast = system: MCF7 breast
HCT-116 colon = system: HCT-116 colon
HCC-2998 colon = system: HCC-2998 colon
KM12 colon = system: KM12 colon

Structure (SMILES)	growth (T-47D breast)	growth (BT-549 breast)	growth (MDA-MB-435 melanoma)	growth (SW-620 colon)	growth (MCF7 breast)	growth (HCT-116 colon)	growth (HCC-2998 colon)	growth (KM12 colon)
COc1ccc(/C(=N\N=C(N)N)c2ccc(Cl)cc2)cc1OC	68%	81.2%	58%	73.6%	54.5%	34.8%	69.8%	61.5%
CCCCN1C(=O)/C(=c2\sc3n(c2=O)C2C(NN=3)N(CC)C(=O)N2CC)c2cccc(C)c21 (stereo not drawn)	41.4%	82.4%	-31% (active)	39.7%	21.1%	24.8%	61.1%	33.3%
CCCCCCNC(=O)Oc1ccc(/C(=C(/C)c2ccc(OC)cc2)c2ccc(OCCN3CCCCCC3)cc2)cc1	-19.1% (active)	70.3%	24.1%	-41.4% (active)	-30.3% (active)	-86.6% (active)	24.4%	16.7%
CN1CCN(c2ccc(Nc3nc(NCCNS(=O)(=O)c4ccccc4)c4sccc4n3)cc2)CC1	86.3%	108%	105%	101%	92.1%	96%	106%	103%
NS(=O)(=O)c1cccc(Nc2nc(SCC(=O)c3ccc(Cl)cc3)nc3c2CCC3)c1	90.4%	84.7%	99.2%	102%	82.9%	95.7%	107%	105%
Cc1ccc(/C=N/Nc2nc(Nc3ccccc3)nc(Nc3ccc(S(N)(=O)=O)cc3)n2)cc1	54.5%	76.5%	69.4%	92.3%	26.5%	51.3%	74.1%	66%
N#Cc1c(-c2cccs2)cc(-c2cnccn2)nc1SCC(=O)N/N=C/c1ccccc1	25.6%	14.8%	23.6%	8.83% (active)	19.4%	-23.6% (active)	71%	33.2%
CSc1ccc(/C(=N/N=C(N)N)c2ccc(Cl)cc2)cc1	50.5%	-37.3% (active)	-30.1% (active)	2.54% (active)	0.167% (active)	-27.7% (active)	-68.2% (active)	5.79% (active)
C#CCOc1ccccc1/C=N/Nc1nc(-c2ccc(Cl)cc2)cs1	71.9%	128%	104%	93.4%	77.5%	90.7%	120%	91.4%
Cn1cc(-c2nnc(N)nc2-c2c[nH]c3ccc(Br)cc23)c2cc(Br)ccc21	88%	91.1%	93.7%	112%	90.7%	98.8%	114%	99.4%
O=C(Nc1ccc(Cl)c(C(F)(F)F)c1)Nc1ccc2c(ccn2C(=O)c2cccc(F)c2)c1	0.647% (active)	53.3%	34.6%	40.9%	12.9%	20%	44.1%	11%
CN1CCN(Cc2ccc(NC(=O)c3cncc(C#Cc4cnc5ccc(OC6CCOCC6)nn45)c3)cc2C(F)(F)F)CC1	-56.1% (active)	-82.7% (active)	-81.6% (active)	-18.2% (active)	-67.1% (active)	-89.5% (active)	-68.5% (active)	-68.5% (active)
N#Cc1cccc(-c2cc(-c3ccc4c(c3)OCCO4)[nH]n2)c1	36.4%	49.3%	-24.6% (active)	27.5%	12.2%	23.1%	47.3%	36.4%
CC(C)(O)c1cncc(-c2ccc3ncc(C#N)c(N4CCc5cc(F)c(Cl)cc54)c3c2)c1	2.88% (active)	2.34% (active)	17.9%	26.6%	8.93% (active)	24.8%	18.7%	34.3%
NC1=NC2(CCCC2)N(c2ccc(S(=O)(=O)Nc3nccs3)cc2)C(N)=N1	103%	102%	107%	105%	97.6%	109%	109%	101%
Cc1ccc(N2CCN(C3=C(Cl)C(=O)c4ncccc4C3=O)CC2)cc1	-56.1% (active)	103%	-81.2% (active)	-79.7% (active)	-62% (active)	-78.1% (active)	104%	80%

Structure (SMILES)	growth (T-47D breast)	growth (BT-549 breast)	growth (MDA-MB-435 melanoma)	growth (SW-620 colon)	growth (MCF7 breast)	growth (HCT-116 colon)	growth (HCC-2998 colon)	growth (KM12 colon)
C=CCSC1=NC2C(N(CC)C(=O)N2CC)N1/N=C/C=C/c1ccccc1OC (stereo not drawn)	68.9%	79.8%	2.79% (active)	69.7%	42.5%	73.7%	97.8%	57.8%
O=C(N/N=C/c1cc2ccccc2nc1Cl)c1cc(-c2nc3ccccc3[nH]2)nc2ccccc12	67.5%	85.9%	101%	101%	89.7%	98.8%	104%	97.2%
C=C1CCc2nc(SCC(=O)O)ccc2N1	98.5%	114%	101%	106%	99.5%	98%	103%	102%
CCc1cc2c(cc1Cl)nc1c(=O)[nH]c(=O)nc-1n2CCOCC(C)C	75.2%	94%	3.04% (active)	70.2%	39.5%	37.9%	80.3%	74.3%
CC(=O)Nc1nc(C)c(-c2csc(Nc3ccccc3)n2)s1	7.07% (active)	18.1%	43.3%	57.8%	12.3%	19.7%	52.3%	41.1%
Clc1ccc2[nH]cc(-c3nn4cc(-c5cccnc5)nc4s3)c2c1	71.5%	110%	101%	104%	72.3%	99.8%	117%	98%
CCCCCCNC(=O)Oc1ccc(/C(=C(/C)c2ccc(Cl)cc2)c2ccc(OCCN3CCCCCC3)cc2)cc1	48.2%	101%	70%	22.4%	15.7%	30.9%	90.7%	58.9%
COc1cc2oc(-c3cccc(NC(=O)c4cccc([N+](=O)[O-])c4)c3)cc(=O)c2c(OC)c1OC	54.3%	59.8%	53.3%	70.9%	42.9%	33.5%	93.6%	76.4%
COc1ccc(/C=N/N=C(/c2ccccc2)c2ccc3nc(-c4ccc(Cl)cc4)[nH]c3c2)cc1	63.5%	85.7%	85%	88.3%	72%	75.4%	89.6%	75.8%
COc1ccc(OC)c(NC(=O)CCCCCCNC(=O)C(O)(O)C(F)(F)F)c1	22.4%	76.8%	30.1%	6.62% (active)	36.9%	7.1% (active)	51.5%	43.5%
C[C@H]1OCC2(CCN(c3cnc(C(=O)Nc4cc(F)cc5cccnc45)cn3)CC2)[C@H]1N	35.3%	91.5%	79.7%	4.8% (active)	1.15% (active)	13.9%	78.3%	82.5%
CCNC(=O)Oc1ccc(/C(=C(/C)c2ccc(Cl)cc2)c2ccc(OCCN3CCCCCC3)cc2)cc1	10.8%	77.5%	22.5%	-74.5% (active)	-37.8% (active)	-80% (active)	26.1%	12.7%
CN(C)CC(=O)Nc1nc(-c2cccc(NS(=O)(=O)c3cccc4c(N(C)C)cccc34)c2)cs1	56.9%	87.8%	99%	105%	68.3%	80.1%	85.8%	94.1%
CC[C@]12CC(C(=O)OC)=C3Nc4ccccc4[C@@]34CCN(C14)[C@@H]1c3cc4c(cc3O[C@@H]1[C@H]2O)NC1=C(C(=O)OC)C[C@@]2(CC)C3N(CC[C@@]143)C[C@H]1O[C@H]12 (stereo partly drawn)	18.2%	33.9%	-10.9% (active)	23.5%	4.36% (active)	2.44% (active)	-41.3% (active)	13.4%
CC(C)(C)c1cc(NC(=O)Nc2ccc(-c3cn4c5c(sc4n3)CCc3cn(CCCN4CCCCC4)cc3-5)cc2)no1	-32.8% (active)	109%	-98.5% (active)	-68.2% (active)	-79% (active)	-96.2% (active)	-82.7% (active)	-78% (active)
